Compounds with a hit are over-represented: about 0.9% of the library has one in this group of screens.
Rhodamine fluor: rhodamine region autofluorescence; Rhodamine-region fluorescence, 547/598 nm, Tris buffer; stronger effect = higher value; max dye-equivalent concentration, M; actives 0.05% (n = 59,000); AID 594; in the data active means max dye-equivalent concentration above about 11 nM; inconclusive means between about 1.1 nM and that limit
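Compound fluorescence in 100 mM Tris, pH 8.0, read after 15 min at room temperature with 547 nm excitation and 598 nm emission. Output is dye-equivalent concentration from an on-plate rhodamine standard series.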
Texas Red fluor: compound fluoresces in the Texas Red spectral region. Compound fluorescence, Texas Red channel, 547/618 nm; stronger effect = higher value. max dye-equivalent concentration, M. actives 0.06% (n = 59,000). AID 587; in the data active means max dye-equivalent concentration above about 10 nM; inconclusive means between about 1.1 nM and that limit
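Fluorescence at ex 547/em 618 nm, normalized against an on-plate Texas Red standard series to give dye-equivalent concentration per compound concentration. Buffer 100 mM Tris, pH 8.0; 15 min RT incubation before CCD imaging.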
Fluorescein autfl: compound fluoresces in the fluorescein spectral region. max fluorescein-equivalent concentration, M. AID 593. Compound autofluorescence, 480/540 nm, fluorescein-equivalent; stronger effect = higher value. actives 0.91% (n = 59,000); in the data active means max fluorescein-equivalent concentration above about 10 nM; inconclusive means between about 1.1 nM and that limit
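Fluorescein stocks ranging 3 mM down to 300 nM, plus DMSO blanks, were pinned alongside compounds to build a per-plate standard curve. Buffer: 100 mM Tris, pH 8.0. Incubation 15 min, room temperature; filters 480/540 nm.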
Resorufin autofl: compound fluoresces in the resorufin spectral region | Compound fluorescence, resorufin region 547/598 nm, buffer; stronger effect = higher value | max dye-equivalent concentration, M | actives 0.04% (n = 59,000) | AID 588
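Intrinsic fluorescence profiled in the resorufin window (ex 547 nm, em 598 nm) after 15 min at room temperature in pH 8.0 Tris buffer (100 mM); responses normalized against a six-point resorufin standard series as dye-equivalent concentration.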
A488 autofl: compound fluoresces in the A488 spectral region; compound autofluorescence, A488 spectral region, dye equivalency; Compound Type: qHTS ECL - MLSMR; max dye equivalency, M; actives 0.1% (n = 59,000); AID 591
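Autofluorescence read at ex 480/em 540 nm after 15 min RT in 100 mM Tris pH 8.0; compound signal normalized to A488 standard series on each plate, reported as dye-equivalent concentration at each test concentration.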
Large screens that a line does not name were inactive; ! = a repeat was not active. Unless noted, how the calls were made is not given here.

Cc1ccc(C2C(C#N)=C(N)SC(N)=C2C#N)c(C)c1	Fluorescein autfl 1e-08M
CN1C(=O)c2cccc(N(C)C)c2C1=O	Fluorescein autfl inconclusive
COc1ccccc1CN1CCC2(CC1)CCN(C(=O)c1ccncc1)CC2	Fluorescein autfl 1.1e-08M
O=C(c1ccco1)[C@@H]1[C@@H]2C(=O)N(c3ccccc3)C(=O)[C@@H]2C2c3ccccc3C=CN21 (stereo not given in full)	Fluorescein autfl 1.8e-08M
N.N.N.N.N.N.N.N.N.N.N.N.N.N.O.O.[Ru].[Ru].[Ru]	Texas Red fluor inconclusive
CCN(CC)c1ccc2cc(NC(=O)CCC(=O)O)c(=O)oc2c1	Fluorescein autfl 2.2e-07M, A488 autofl 1.2e-08M
N#CC1=C(N)SC(N)=C(C#N)C1c1ccnc2ccccc12	Fluorescein autfl inconclusive
CCOC(=O)c1c(C)[nH]c(C=Nc2ccccc2)c1O	Texas Red fluor inconclusive, Fluorescein autfl 1.7e-08M
COc1cccc2c1[C@@H]1CN(CCCCn3c(=O)[nH]c4c(sc5ncc(-c6ccccc6)nc54)c3=O)C[C@H]1CO2	Fluorescein autfl inconclusive
CC1=C(C#N)C(c2ccoc2)C(C(=O)OCc2ccccc2)=C(N)S1 (stereo not given)	none
CCOc1ccc(C2C=C(c3ccccc3)Nc3ncnn32)cc1 (stereo not given)	Fluorescein autfl 1.3e-08M
Cc1oc(C)c2c(=O)ccc3c(c12)OC(N)=C(C#N)C3c1ccccc1Cl (stereo not given)	Fluorescein autfl 1.5e-08M
CCc1cc2c(=O)c(-c3ccc4c(c3)OCCO4)coc2cc1OC(=O)c1ccco1	none
O=S(=O)(Nc1nc2ccccc2nc1N1CCN(c2ccccn2)CC1)c1ccc(Cl)cc1	Fluorescein autfl 1.7e-08M
CC(=O)S[C@H]1CC2=CC(=O)CC[C@@]2(C)[C@H]2CC[C@@]3(C)[C@H](CC[C@]34CCC(=O)O4)[C@@H]12	Rhodamine fluor inconclusive, Texas Red fluor 1.04e-08M, Fluorescein autfl 4.95e-08M, Resorufin autofl inconclusive, A488 autofl inconclusive
CC(=Nc1cccc(O)c1)c1sc2ccccc2c1O	Fluorescein autfl 1.9e-08M
COc1ccc2c(C)cc(SCC(=O)N3CCOCC3)nc2c1	Fluorescein autfl 5.9e-08M, A488 autofl inconclusive
O=C(O)[C@@H]1[C@@H]2C[C@H]3c4[nH]c5ccccc5c4CCN3C[C@@H]2CC[C@@H]1O	Fluorescein autfl 1.67e-08M!
C=CCn1c(=O)/c(=C/c2cc(OC)c(OC)c(OC)c2)s/c1=C(/C#N)c1nc2ccccc2n1C	Fluorescein autfl 2.8e-07M, A488 autofl 1.5e-08M
COc1ccc(C2C=C(c3ccc(Br)s3)Nc3ncnn32)cc1OC (stereo not given)	Fluorescein autfl 1.3e-06M, A488 autofl 7.3e-08M
CCCCCC[C@@H]([C@H](C)O)n1cnc2c(N)ncnc21	Texas Red fluor inconclusive, Fluorescein autfl inconclusive
CCN1C(=O)c2cccc3c(NC(=O)c4ccc5c(c4)OCCO5)ccc1c23	Fluorescein autfl 5.54e-08M, A488 autofl inconclusive
Cc1nc2nc(-c3cccs3)cn2nc1C	Fluorescein autfl 6e-08M, A488 autofl inconclusive
CCCCNC(=O)C(C#N)c1nc2ccccc2nc1N1CCCC1 (stereo not given)	Fluorescein autfl 2.3e-07M, A488 autofl 1.2e-08M
CN=Cc1sc2ccccc2c1O	none
CCN1CCC[C@@H]1CNC(=O)c1c(OC)ccc(I)c1O	Texas Red fluor inconclusive
CC1=CC(=O)CC(C)(C)[C@@]1(O)/C=C\C(C)=C\C(=O)O	Fluorescein autfl inconclusive
Cc1oc(C)c2c(=O)ccc3c(c12)OC(N)=C(C#N)C3c1ccccc1 (stereo not given)	Fluorescein autfl 1.1e-08M
COc1ccc2nc(N3CCCCC3)c(C#N)cc2c1	Texas Red fluor inconclusive, Fluorescein autfl 1.51e-08M
CN(C)c1ccc(-c2nnc(-c3ccc(S(=O)(=O)C(F)F)cc3)o2)cc1	Fluorescein autfl 2e-08M
COc1cccc(C2=CC(c3ccccc3)n3ncnc3N2)c1 (stereo not given)	Fluorescein autfl inconclusive
CN1/C(=C\P(=O)(N(C)C)N(C)C)C(C)(C)c2ccccc21	Rhodamine fluor 1.2e-08M, Texas Red fluor 4.7e-08M, Fluorescein autfl inconclusive, Resorufin autofl 1e-08M
C[C@]12C=CC(=O)C=C1CC[C@@H]1[C@H]3C[C@@H](O)[C@](O)(C(=O)CO)[C@]3(C)C[C@H](O)[C@]12F	Fluorescein autfl inconclusive
C=CCn1c(=O)/c(=C/c2ccc(Cl)cc2)s/c1=C(/C#N)c1nnc2n1CCCCC2	none
CCCN(CCc1ccccc1)[C@H]1CCc2c(O)cccc2C1	none
CCCCC[C@@H](O)[C@@H]1C(=O)O[C@@H](C)[C@@H](O)\C=C/C=C\C=C/C=C\C=C(\C)[C@H](O)C[C@H](O)C[C@H](O)C[C@H](O)C[C@H](O)C[C@H](O)C[C@@H]1O	Texas Red fluor inconclusive
CCOc1ccc(C2C=C(c3ccc(F)cc3)Nc3ncnn32)cc1 (stereo not given)	Texas Red fluor inconclusive, Fluorescein autfl inconclusive
COc1cc(N2C(=O)NC3CC2(C)Oc2ccccc23)cc(OC)c1OC (stereo not given)	none
Nc1ncnc2c1ncn2[C@@H]1O[C@@H](C(=O)NC2CC2)[C@H](O)[C@@H]1O	Texas Red fluor inconclusive, Fluorescein autfl inconclusive
CC(C)C[C@H](NC(=O)[C@@H](O)[C@@H](N)Cc1ccccc1)C(=O)O	Fluorescein autfl inconclusive
COc1cccc(-c2cn3nc(C)c(C)nc3n2)c1	none
N#CC1=C(N)SC(N)=C(C#N)C1c1ccoc1	Fluorescein autfl 1.8e-08M
COC(=O)C(C#N)c1nc2ccccc2nc1N1CCCC1 (stereo not given)	none
CCN1C(=O)c2cccc3c(NC(=O)C4CCCCC4)ccc1c23	Fluorescein autfl inconclusive
CC1CCc2cccc3c2N1c1cc(C#N)c(C#N)cc1O3 (stereo not given)	Texas Red fluor inconclusive, Fluorescein autfl 6.3e-08M, A488 autofl inconclusive
CC1CN(c2nc3ccccc3nc2C(C#N)C(=O)NCc2ccc3c(c2)OCO3)CC(C)O1 (stereo not given)	Fluorescein autfl 1.1e-07M, A488 autofl inconclusive
CC(=O)O[C@@H]1C[C@]2(C)[C@H](C[C@@H](O)[C@H]3[C@@]4(C)CC[C@@H](O)[C@@H](C)[C@@H]4CC[C@@]32C)/C1=C(\CCC=C(C)C)C(=O)O	none
Cc1ccc(-n2c3c(cc(C(=O)NC4CCSC4=O)c2=O)C(=O)CCC3)cc1 (stereo not given)	Fluorescein autfl 1.1e-08M
CN(C)c1ccc(/C=C/C(O)=C2/C(=O)N(C)C3(C)CC2c2ccccc2O3)cc1 (stereo not given)	Fluorescein autfl 1.6e-08M
Cc1ccc(C[C@H](Cc2nc3ccccc3[nH]2)c2nc3ccccc3[nH]2)cc1	none
Clc1ccc([C@@H](c2ccccc2Cl)C(Cl)Cl)cc1	Texas Red fluor inconclusive
Cc1ccnn2c(-c3ccccc3)c3c(=O)n(C)c(=O)n(C)c3c12	Fluorescein autfl 1.2e-08M
O=[N+]([O-])c1ccc2ncccc2c1CCc1c([N+](=O)[O-])ccc2ncccc12	Fluorescein autfl 1.09e-08M
CCOC(=O)c1c(C)[nH]c(C)c1C(=O)Cn1nnc(-c2ccccc2C)n1	Fluorescein autfl 1e-08M
CC(C)OC(=O)c1nn2c(C(F)(F)F)cc(-c3ccc(Br)o3)nc2c1Br	Fluorescein autfl 1.6e-08M
C=C[C@@]1(C)C=C2CC[C@@H]3[C@](C)(CCC[C@@]3(C)C(=O)O)[C@H]2CC1	none
